From PubChem BioAssay
An excerpt weighted towards active compounds, which were near 7.6% of everything screened.
hERG WT inh: qHTS for Inhibitors of KCHN2 3.1: Wildtype qHTS; Voltage-gated inwardly rectifying potassium channel KCNH2 (Homo sapiens), Q12809; AID 720551, 2013; 340,000 compounds, 0.37% hits; U2OS, BacMam KCNH2, thallium flux FluxOr; stronger effect = lower value; activity change, % at 1.84 µM;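 active = maximum activity change below -70%; inconclusive = maximum activity change between -70% and -50%; inactive = maximum activity change above -50%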; also: % is scaled to controls: 0 for no effect and ±100 for the full control effect
Target sequence (Q12809 whole entry, looked up): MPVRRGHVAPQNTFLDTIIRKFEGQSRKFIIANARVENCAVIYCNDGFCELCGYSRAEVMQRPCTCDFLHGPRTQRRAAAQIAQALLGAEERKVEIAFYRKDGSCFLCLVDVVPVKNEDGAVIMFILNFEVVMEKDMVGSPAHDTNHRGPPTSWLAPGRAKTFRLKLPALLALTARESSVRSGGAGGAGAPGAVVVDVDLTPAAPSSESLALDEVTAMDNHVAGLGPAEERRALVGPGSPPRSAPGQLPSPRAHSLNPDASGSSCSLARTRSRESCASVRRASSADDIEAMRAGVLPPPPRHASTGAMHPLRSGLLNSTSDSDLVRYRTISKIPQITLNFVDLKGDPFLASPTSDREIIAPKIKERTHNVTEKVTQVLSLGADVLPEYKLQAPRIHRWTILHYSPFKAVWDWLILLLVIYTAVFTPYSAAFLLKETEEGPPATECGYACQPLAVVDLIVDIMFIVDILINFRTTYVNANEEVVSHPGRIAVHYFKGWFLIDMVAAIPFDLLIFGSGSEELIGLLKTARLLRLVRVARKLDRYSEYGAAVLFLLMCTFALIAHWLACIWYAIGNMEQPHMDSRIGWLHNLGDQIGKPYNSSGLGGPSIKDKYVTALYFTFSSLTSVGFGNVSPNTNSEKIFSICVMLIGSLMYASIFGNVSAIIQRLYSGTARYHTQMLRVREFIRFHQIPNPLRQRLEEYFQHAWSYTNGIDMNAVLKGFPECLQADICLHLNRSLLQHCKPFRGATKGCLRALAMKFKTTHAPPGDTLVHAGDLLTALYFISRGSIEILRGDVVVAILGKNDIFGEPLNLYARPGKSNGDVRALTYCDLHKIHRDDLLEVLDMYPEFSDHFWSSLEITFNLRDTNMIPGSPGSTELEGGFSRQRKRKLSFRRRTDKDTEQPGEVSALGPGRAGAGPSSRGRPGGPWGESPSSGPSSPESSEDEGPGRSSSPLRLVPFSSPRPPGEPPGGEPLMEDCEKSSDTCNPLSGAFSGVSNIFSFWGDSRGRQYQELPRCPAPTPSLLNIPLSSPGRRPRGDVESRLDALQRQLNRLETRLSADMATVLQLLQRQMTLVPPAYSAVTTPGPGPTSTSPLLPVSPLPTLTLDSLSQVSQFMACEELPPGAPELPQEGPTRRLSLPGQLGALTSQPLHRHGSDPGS
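U2OS cells were transduced with wild-type KCNH2 virus (2.03 x 10^8 / mL) for 4 h at room temperature, then cultured overnight at 37 C. Thallium flux was read with FluxOr dye. Rate constants were normalized to DMSO controls.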
KB-3-1 tox: qHTS assay for MDR1-selective chemotherapeutics: Primary screen using the parental adenocarcinoma cell KB-3-1; 400,000 compounds, 1.4% hits; KB-3-1 viability, CellTiter-Glo ATP luminescence, 72 h; Potency, µM (highest dose often 46.1 µM), hits mostly cytotoxic; also: potency is read from the fitted curve at half-maximal effect; % is scaled to controls: 0 for no effect and ±100 for the full control effect; nearly all actives have a fitted effect of over 60% in size
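Cells are dispensed, compounds pinned in, plates held at 37 °C for 72 h, then CellTiter-Glo is added and luminescence read after 10 minutes. Cell line: parental KB-3-1 in phenol-red-free DMEM, 10% FBS.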
KCNH2 3.1 inh: qHTS for Inhibitors of KCHN2 3.1: Mutant qHTS | Potassium voltage-gated channel subfamily H member 2, brain isoform KCNH2 3.1 (human) | U2OS KCNH2 3.1, thallium flux FluxOr; stronger effect = lower value | activity change, % (tested at about 1.8 µM) | 340,000 compounds, 0.95% hits | AID 720553, 2013;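 active = maximum activity change below -70%; inconclusive = maximum activity change from -70% to -50%; inactive = maximum activity change above -50%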;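 also: thallium influx rate constant from kinetic fluorescence after stimulation buffer; % is scaled to controls: 0 for no effect and ±100 for the full control effect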
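Steps: virus added to U2OS suspension (4 h, RT, dark); medium with 10% FBS added, cells plated, 37 C overnight; FluxOr/Red40 loading buffer 45 min RT; stimulation buffer, 2 min kinetic read; rate constant normalized.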
KB-V1 MDR tox: qHTS assay for MDR1-selective chemotherapeutics: Primary screen using the drug-selected MDR subline cells KB-V1; Potency, µM (titrated, usually from 46.1 µM), actives largely listed as cytotoxic; 400,000 compounds, 3.4% hits; KB-V1 MDR cells viability, CellTiter-Glo, 72 h; also: potency is read from the fitted curve at half-maximal effect; % is scaled to controls: 0 for no effect and ±100 for the full control effect; nearly all actives have a fitted effect of over 60% in size
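Readout: CellTiter-Glo luminescence, 10 min after addition. Cells: KB-V1 MDR subline, 72 h at 37 degrees C with compound. Analysis: corrected, normalized data fitted to concentration-effect curves.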
SW480 rerep: A quantitative high throughput screen for small molecules that induce DNA re-replication in SW480 colon adenocarcinoma cells; SW480 DNA re-replication, Hoechst DNA content imaging, 48 h; AID 624297, 2012; Potency, µM (titrated, usually from 46.1 µM), inactives show at the highest dose re-replication activation, actives largely listed as activators; 340,000 compounds, 1.8% hits; also: potency is read from the fitted curve at half-maximal effect; % of control where 0% means no effect; nearly all actives have a fitted effect of over 55% in size
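Image-based read-out: total Hoechst fluorescence of nuclei (405 nm excitation, 500-530 nm emission), with hits raising the fraction of high-intensity nuclei. SW480 colon cells incubated 48 hr with compounds at 37 C.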
MCF10A rerep: A quantitative high throughput screen for small molecules that induce DNA re-replication in MCF 10a normal breast cells | 350,000 compounds, 2.9% hits | Potency, µM (doses to about 46.1 µM), without a hit: at the top dose activity, positive = re-replication, actives largely listed as activators | MCF 10A DNA re-replication, Hoechst nuclear intensity, 48 h; also: potency is read from the fitted curve at half-maximal effect; % of control where 0% means no effect; nearly all actives have a fitted effect of over 50% in size
The depositor's hits bear a star; [ ] = dose if it differs, or a comment. Unless noted, calls follow the shape of the dose curve; as a rule, active = well fitted curve in the direction sought with a large enough effect; inconclusive = small, poorly fitted or top-dose-only effect, or another doubt; inactive = no such curve, though single readings can be large; an effect the other way counts as inactive or inconclusive.

What do the screens show for `CC(C)Nc1ccc(Nc2ccnc3cc4ccccc4cc23)cc1`?
hERG WT inh: 4; KB-3-1 tox: 16µM*; KCNH2 3.1 inh: -91*; KB-V1 MDR tox: inconclusive; SW480 rerep: -51%; MCF10A rerep: inconclusive

What do the screens show for `CCOC(=O)CSc1nnc(CSc2nc3sc4c(c3c(=O)[nH]2)CCC4)n1-c1ccccc1`?
hERG WT inh: 0; KB-3-1 tox: inactive; KCNH2 3.1 inh: -5; KB-V1 MDR tox: inactive; SW480 rerep: -2%; MCF10A rerep: 3%

Results for CCN(C(=O)c1ccc(S(C)(=O)=O)cc1)C12CC3CC(CC(C3)C1)C2 ?
hERG WT inh: -4; KB-3-1 tox: inactive; KCNH2 3.1 inh: 10; KB-V1 MDR tox: inconclusive; SW480 rerep: -5%; MCF10A rerep: 6%

What do the screens show for `CC(C)C(C)(C#N)NC(=O)CSc1ncnc2sc(-c3ccccc3)cc12` (centres undefined)?
hERG WT inh: -1; KB-3-1 tox: inactive; KCNH2 3.1 inh: 0; KB-V1 MDR tox: 23µM*; SW480 rerep: -1%; MCF10A rerep: 14%

What do the screens show for `O=C(NCCOc1ccccc1)c1ccc2c(c1)OCO2`?
hERG WT inh: -2; KB-3-1 tox: inactive; KCNH2 3.1 inh: -14; KB-V1 MDR tox: inactive; SW480 rerep: -11%; MCF10A rerep: 0%

What do the screens show for `Cc1c(/C=N/NC(=O)c2cc(=O)[nH]c(=O)[nH]2)c2ccccn2c1C(=O)c1ccccc1`?
hERG WT inh: -22; KB-3-1 tox: inactive; KCNH2 3.1 inh: -3; KB-V1 MDR tox: inactive; SW480 rerep: 4%; MCF10A rerep: -4%

What do the screens show for `O=C(c1ccc(Br)cc1)c1cc([N+](=O)[O-])ccc1N1CCOCC1`?
KB-3-1 tox: inactive; KCNH2 3.1 inh: 3; KB-V1 MDR tox: 4.6µM*; SW480 rerep: 0.58µM*; MCF10A rerep: inconclusive

Results for c1ccc(-c2nnc3sc(-c4ccncc4)nn23)cc1 ?
hERG WT inh: 0; KB-3-1 tox: inactive; KCNH2 3.1 inh: 0; KB-V1 MDR tox: inactive; SW480 rerep: 1%; MCF10A rerep: 20%

How did NC(=O)N/N=C/c1cn(-c2ccccc2)nc1-c1ccccc1 do in these assays?
hERG WT inh: 7; KB-3-1 tox: inconclusive; KCNH2 3.1 inh: 11; KB-V1 MDR tox: inactive; SW480 rerep: -1%; MCF10A rerep: -5%

What do the screens show for `Cc1ccc(S(=O)(=O)NC(C)(C)CN2CCc3ccccc3C2)cc1`?
hERG WT inh: 0; KB-3-1 tox: inactive; KCNH2 3.1 inh: -4; KB-V1 MDR tox: inconclusive; SW480 rerep: 6.5µM*; MCF10A rerep: 20%

How did CC(=O)c1sc2nc(C)cc(C)c2c1N do in these assays?
hERG WT inh: -14; KB-3-1 tox: inactive; KCNH2 3.1 inh: -6; KB-V1 MDR tox: inactive; SW480 rerep: inconclusive; MCF10A rerep: inconclusive

What do the screens show for `Cc1ccc2c(CN3CCN(Cc4ccccc4)CC3)cc(=O)oc2c1`?
hERG WT inh: -86*; KB-3-1 tox: inactive; KCNH2 3.1 inh: -108*; KB-V1 MDR tox: inactive; SW480 rerep: -21%; MCF10A rerep: -1%

How did Cc1ccc(OCCN2CCN(c3ncnc4sc(C)c(C)c34)CC2)cc1 do in these assays?
hERG WT inh: -3; KB-3-1 tox: inconclusive; KCNH2 3.1 inh: -79*; KB-V1 MDR tox: inactive; SW480 rerep: inconclusive; MCF10A rerep: 23µM*

How did O=C(Nc1ccc(Cl)cc1C(=O)NCCN1CCOCC1)c1ccc(Cl)cc1Cl do in these assays?
hERG WT inh: 0; KB-3-1 tox: inactive; KCNH2 3.1 inh: 7; KB-V1 MDR tox: 4.6µM*; SW480 rerep: 0%; MCF10A rerep: 1%

What do the screens show for `CCOc1ccc2nc(N3CCCC(C(=O)NCCc4ccc(OCC)c(OCC)c4)C3)sc2c1` (centres undefined)?
KB-3-1 tox: inactive; KB-V1 MDR tox: inactive

Results for CC(O)C1CCC2C3CC[C@H]4CC(O)CCC4(C)C3CC3(OCCO3)C12C (some centres undefined) ?
hERG WT inh: -3; KB-3-1 tox: inactive; KCNH2 3.1 inh: 9; KB-V1 MDR tox: inactive; SW480 rerep: 0%; MCF10A rerep: -1%

Results for CCOC(=O)CNC(=O)C(Cc1ccccc1)NS(=O)(=O)c1cccs1 (centres undefined) ?
hERG WT inh: 1; KB-3-1 tox: inactive; KCNH2 3.1 inh: 12; KB-V1 MDR tox: inactive; SW480 rerep: 1%; MCF10A rerep: 21µM*

What do the screens show for `CCOC(=O)CSc1c(-c2cccs2)[nH]c2ccccc12`?
hERG WT inh: 5; KB-3-1 tox: inconclusive; KCNH2 3.1 inh: 0; KB-V1 MDR tox: inconclusive; SW480 rerep: inconclusive; MCF10A rerep: 23µM*

What do the screens show for `COc1cc(C(C)=O)ccc1Oc1ncnc2c1cnn2-c1ccccc1`?
hERG WT inh: 8; KB-3-1 tox: inactive; KCNH2 3.1 inh: -1; KB-V1 MDR tox: 15µM*; SW480 rerep: -4%; MCF10A rerep: 9%

What do the screens show for `Cc1ccc2nc(C3CCCCC3)c(Cc3ccsc3)n2c1`?
KB-3-1 tox: inconclusive; KB-V1 MDR tox: 16µM*

How did CCn1cc(/C=C(\NC(=O)c2ccccc2F)C(=O)N2CCCC2)c2ccccc21 do in these assays?
hERG WT inh: -14; KB-3-1 tox: inactive; KCNH2 3.1 inh: -3; KB-V1 MDR tox: inactive; SW480 rerep: -21%; MCF10A rerep: 8%

What do the screens show for `COc1ccc(-c2cc(C(F)(F)F)nc(N3CCCCCC3)n2)cc1`?
hERG WT inh: -2; KB-3-1 tox: inactive; KCNH2 3.1 inh: -3; KB-V1 MDR tox: inactive; SW480 rerep: 2%; MCF10A rerep: 23µM*

Results for Cc1ccsc1C(=O)OCC(=O)NC1CCCCC1 ?
hERG WT inh: 6; KB-3-1 tox: inactive; KCNH2 3.1 inh: 3; KB-V1 MDR tox: inactive

How did CCOC(=O)C1=C(N)OC2=C(C(=O)CC(C)(C)C2)C1c1cccs1 (centres undefined) do in these assays?
hERG WT inh: 4; KB-3-1 tox: inactive; KCNH2 3.1 inh: -1; KB-V1 MDR tox: inactive; SW480 rerep: -1%; MCF10A rerep: 1%
